DUSP3 inh – DUSP3 (human) phosphatase inhibition; P51452; recombinant VHR phosphatase, pNPP absorbance; inhibition, % at 13.3 µM; hit rate 0.52% among 290,000; in the data active means inhibition above about 50%
PrPC surface inh – reduces human prion protein on the cell surface; inhibition, % at 13.8 µM; cell surface PrPC, TR-FRET read-out; hit rate 0.43% among 370,000; P04156; in the data active means inhibition above about 24%; further: 0% = median of the test wells and 100% = reference compound wells
TcdB GH inh – blocks C. difficile toxin B glycohydrolase activity | hit rate 0.24% among 350,000 | TcdB glycohydrolase enzymatic assay, plate reader | inhibition, % at 9.99 µM | AID 652162; in the data active means inhibition above about 10%
PrPC TRFRET cf – confirmation of inhibitors of cell surface human prion protein | AID 743200 | hit rate 65% among 1,500 | inhibition, % at 13.8 µM | shares compounds with PrPC surface inh | cell surface PrPC level, TR-FRET; in the data active means inhibition above about 25%
LD9 cytotox – counter-screen for PrPc inhibitors: cytotoxicity in LD9 cells; shares compounds with PrPC surface inh; luminescence viability; inhibition, % at 13.8 µM; hit rate 29% among 1,500; in the data active means inhibition above about 9.5%
Starred values were filed as active, the others as inactive. Rows were chosen to be rich in hits. Some 0.82% of all compounds tested hit in one or more screens of this group.

Screening C[C@@H]1CN([C@H](C)CO)C(=O)c2cc(C#CC3CCCCC3)cnc2O[C@H]1CN(C)C(=O)NC1CCCC1 returned TcdB GH inh -18.
C=CC#CC[N+]1(CC#Cc2ccccc2)CCOCC1 was read as DUSP3 inh 8, PrPC surface inh 38*, TcdB GH inh 1, PrPC TRFRET cf 44* and LD9 cytotox -6.
`CO[C@@H]1CN(C)C(=O)c2cc(NC(=O)NC(C)C)ccc2OC[C@H](C)N(C(=O)CC2CC2)C[C@@H]1C` gave TcdB GH inh 0.
Screening Cc1ccc(N/C(N)=N/c2nc3c(c(=O)[nH]2)CCCC3)c(C)c1 returned DUSP3 inh 21 and PrPC surface inh -1.
CC(C)=CCC[C@@]1(C(=O)O)[C@H]2CC=C(CO)[C@@H]1CC/C(C)=C/CC/C(C)=C/C2 was read as PrPC surface inh 24*, PrPC TRFRET cf 27* and LD9 cytotox 12*.
`CCOC(=O)C1CCCN(C2=NC(=O)/C(=C/c3ccc(OC)cc3)S2)C1` (configuration not stated) gave DUSP3 inh -12, PrPC surface inh -1 and TcdB GH inh 1.
Cc1[nH]n(-c2ccccc2)c(=O)c1C(c1ccc([N+](=O)[O-])cc1)c1c(C)[nH]n(-c2ccccc2)c1=O was read as DUSP3 inh -6.
Screening Nc1nc(F)nc2c1ncn2[C@@H]1O[C@H](CO)[C@@H](O)[C@@H]1O returned DUSP3 inh -26, PrPC surface inh 2 and TcdB GH inh 2.
COc1ccc(C(=O)NC(Cc2ccccc2)c2ccc3c(c2)OCCCO3)cc1 (configuration not stated) was read as DUSP3 inh 2, PrPC surface inh 3 and TcdB GH inh 1.
Screening Cc1ccc(S(=O)(=O)n2ccc(-c3cccc(OCc4c(F)cccc4Cl)c3)n2)cc1 returned DUSP3 inh 6 and PrPC surface inh 4.
For CCOCCCNCc1ccc(OC)cc1 the results were DUSP3 inh 20 and PrPC surface inh -8.
For CCN1CCN(C(=O)c2cc(-c3ccc(Cl)s3)nc3ccccc23)CC1 the results were DUSP3 inh 8, PrPC surface inh 6 and TcdB GH inh 1.
For C[C@@H]1CN([C@@H](C)CO)C(=O)c2cc(NC(=O)c3ccncc3)ccc2O[C@H]1CN(C)Cc1ccc(Cl)c(Cl)c1 the results were TcdB GH inh -3.
`CC(=O)Nc1sc2c(c1-c1nc3ccccc3s1)CN(C(C)C)CC2` gave PrPC surface inh 38*, TcdB GH inh 3, PrPC TRFRET cf 10 and LD9 cytotox 26*.
For Cc1ccc2c(Cl)c(C(=O)NCc3cccnc3)sc2c1 the results were DUSP3 inh 3, PrPC surface inh 29*, PrPC TRFRET cf 43* and LD9 cytotox -6.
C[C@@H]1CN([C@@H](C)CO)C(=O)c2cc(/C=C/c3ccccc3)cnc2O[C@@H]1CN(C)C was read as TcdB GH inh 1.
CNC(=O)NC(=O)CSc1nc(-c2cccs2)c(C#N)c(=O)[nH]1 was read as DUSP3 inh 16, PrPC surface inh 120*, TcdB GH inh 0, PrPC TRFRET cf 124* and LD9 cytotox -3.
`O=C(NCC[C@@H]1CC[C@@H](NS(=O)(=O)Cc2ccccc2)[C@@H](CO)O1)C1CCOCC1` gave TcdB GH inh -1.
For CCCCOc1ccc(Br)cc1CSC(=N)N the results were DUSP3 inh -13, PrPC surface inh 25*, TcdB GH inh 2, PrPC TRFRET cf 4 and LD9 cytotox 21*.
`CCCCn1c(-c2cccc3ccccc23)nc2cc3[nH]c(=O)c(C(C)C)nc3cc21` gave DUSP3 inh 32, PrPC surface inh 0 and TcdB GH inh 0.
CC(C)(C)NC(=S)Nc1ccc(Br)cc1 was read as DUSP3 inh -3 and PrPC surface inh 11.
For CC(C)(C)C(=O)c1cnc(Nc2ccccc2Cl)s1 the results were DUSP3 inh 28, PrPC surface inh 28*, PrPC TRFRET cf 36* and LD9 cytotox 1.
Screening O=C(Nc1cc(S(=O)(=O)N2CCCCC2)ccc1Cl)c1ccccc1NS(=O)(=O)c1ccc(F)cc1 returned DUSP3 inh 4, PrPC surface inh 25*, TcdB GH inh 2, PrPC TRFRET cf 33* and LD9 cytotox 25*.
Screening C[C@@H]1CN([C@H](C)CO)S(=O)(=O)c2ccc(-c3cccnc3)cc2O[C@@H]1CN(C)C(=O)NC1CCCC1 returned TcdB GH inh 0.
For CC(C)NC(=O)N[C@H]1CC[C@H](CCNS(=O)(=O)c2ccc(Cl)cc2)O[C@@H]1CO the results were TcdB GH inh -5.
For O=C(CC1CC1)N1CC(=O)N2[C@H](CO)[C@@H](c3ccc(C#Cc4ccccc4)cc3)[C@H]2C1 the results were TcdB GH inh 0.
Screening C[C@H]1CN([C@@H](C)CO)C(=O)c2ccccc2-c2ccccc2CO[C@H]1CN(C)S(=O)(=O)c1cccc(F)c1 returned TcdB GH inh 1.
Screening C[C@@H]1CCCCO[C@H](CN(C)Cc2ccc3c(c2)OCO3)[C@H](C)CN([C@@H](C)CO)C(=O)c2cc(NS(=O)(=O)c3ccc(F)cc3)ccc2O1 returned TcdB GH inh 1.
Screening C[C@@H]1CN([C@@H](C)CO)C(=O)Cc2cc(NC(=O)C3CCCCC3)ccc2O[C@H]1CN(C)Cc1ccc(-c2ccccc2)cc1 returned TcdB GH inh 0.
`CCC(=O)Nc1ccc2c(c1)OC[C@@H](C)N(CC1CC1)C[C@@H](C)[C@@H](OC)CN(C)C2=O` gave TcdB GH inh 2.
`S=C(NCCN1CCOCC1)Nc1ccc(Cl)cc1Cl` gave DUSP3 inh -7, PrPC surface inh -4 and TcdB GH inh 1.
For Cc1cc(C)cc(CC(Cc2nc3ccccc3[nH]2)c2nc3ccccc3[nH]2)c1 (configuration not stated) the results were DUSP3 inh -2, PrPC surface inh 28*, PrPC TRFRET cf 30* and LD9 cytotox 1.
Screening CC1(C)CC(=O)C(C(c2cccc([N+](=O)[O-])c2)C2C(=O)CC(C)(C)CC2=O)C(=O)C1 returned DUSP3 inh -8, PrPC surface inh -5 and TcdB GH inh 2.
Screening CNC(=O)COc1ccccc1C(=O)Nc1ccc2c(c1)oc1ccccc12 returned DUSP3 inh 55*, PrPC surface inh 31*, PrPC TRFRET cf 32* and LD9 cytotox -2.
For O=S(=O)(CCN1CCN(c2ccccc2O)CC1)c1cc(Cl)ccc1Cl the results were PrPC surface inh 36*, TcdB GH inh -3, PrPC TRFRET cf 3 and LD9 cytotox -2.
CC(=O)N=c1sc2ccccc2n1C was read as DUSP3 inh 12 and PrPC surface inh 2.
For Cc1ccc(CN2CCN(CCCc3ccccc3)CC2CCO)cc1 (configuration not stated) the results were DUSP3 inh -5, PrPC surface inh 1 and TcdB GH inh 1.
For CCCN(C)C[C@@H]1Oc2cc(C#Cc3cccc(F)c3)ccc2S(=O)(=O)N([C@H](C)CO)C[C@@H]1C the results were TcdB GH inh 0.

From PubChem BioAssay
